Screens as filed in PubChem.
The list is not random: actives were taken first. Their share in the collection is about 15%.
12-LOX inh = inhibitors of human 12S-lipoxygenase ALOX12; Potency, µM (doses to about 108 µM), for the others: at the top dose activity change, negative = inhibition, hits mostly inhibitors; purified 12hLO, xylenol orange hydroperoxide absorbance; P18054; 1.1% of 580,000 active
Target sequence (P18054 whole entry, looked up): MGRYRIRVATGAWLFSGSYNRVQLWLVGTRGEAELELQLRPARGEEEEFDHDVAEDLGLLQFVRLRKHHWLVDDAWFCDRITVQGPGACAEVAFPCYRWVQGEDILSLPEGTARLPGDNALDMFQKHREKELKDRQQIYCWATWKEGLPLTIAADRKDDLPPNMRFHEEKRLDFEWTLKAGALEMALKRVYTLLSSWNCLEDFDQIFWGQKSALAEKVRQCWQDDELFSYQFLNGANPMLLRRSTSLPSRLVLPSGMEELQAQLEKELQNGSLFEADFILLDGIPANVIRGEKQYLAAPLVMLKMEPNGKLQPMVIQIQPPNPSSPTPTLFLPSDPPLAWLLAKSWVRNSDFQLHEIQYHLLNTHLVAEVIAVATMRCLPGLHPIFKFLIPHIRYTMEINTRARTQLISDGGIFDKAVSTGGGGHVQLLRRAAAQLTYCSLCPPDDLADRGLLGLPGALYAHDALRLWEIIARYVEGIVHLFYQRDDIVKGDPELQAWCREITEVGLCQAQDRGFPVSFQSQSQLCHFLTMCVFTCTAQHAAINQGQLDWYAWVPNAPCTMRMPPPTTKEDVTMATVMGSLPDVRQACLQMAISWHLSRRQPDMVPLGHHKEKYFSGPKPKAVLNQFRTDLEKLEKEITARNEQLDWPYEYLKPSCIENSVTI
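Purified human 12hLO at 150 nM in 25 mM Hepes, 0.01% Triton X-100, pH 7.0, preincubated 15 min at room temperature with compound. Reaction started with 40 uM arachidonic acid, 30 min at room temperature. Hydroperoxide measured by Fe-xylenol orange, 573/405 nm absorbance ratio.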
TDP1 cell CPT = growth inhibition of DT40 Tdp1-/-;hTDP1 cells with camptothecin (screen for TDP1 inhibitors); chicken DT40 Tdp1-/-;hTDP1 cells + 20 nM CPT, ATP luminescence, 48 h; Potency, µM (doses to about 46.2 µM), for the others: at the top dose activity change, negative = growth inhibition, most hits filed as inhibitors; 12% of 420,000 active; further: nearly all actives have a fitted effect of over 55% in size
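Chicken DT40 Tdp1-/- cells stably complemented with human TDP1 were seeded at 400 cells/well in medium containing 20 nM camptothecin, exposed to pin-transferred compounds, and grown at 37 °C for at least 48 hr. Viability was read as ATP luminescence.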
Gal4-VP16 FLuc = inhibits Gal4-VP16 luciferase reporter, ROR gamma counter-screen; AID 2546; Drosophila S2 Gal4-VP16 UAS-luciferase, luminescence, 20 h; 3.5% of 310,000 active; Potency, µM (highest dose often 53.6 µM), for the others: top-dose activity, negative = inhibition, most hits filed as inhibitors;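 further: Gal4-VP16 expression switched on by copper sulfate through the metallothionein promoter; nearly all actives have a fitted effect of over 50% in size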
DT40 TDP1 no CPT = qHTS for Inhibitors of human tyrosyl-DNA phosphodiesterase 1 (TDP1): qHTS in cells in absence of CPT; DT40 Tdp1-/- hTDP1 cells, no CPT, ATP luminescence, 48 h; Potency, µM (titrated, usually from 46.2 µM), for inactives: at the highest dose activity change, negative = growth inhibition, most hits filed as inhibitors; 15% of 420,000 active; AID 686978, 2013; further: nearly all actives have a fitted effect of over 55% in size
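A cellular qHTS used chicken DT40 cells lacking endogenous Tdp1 but carrying stably transfected human TDP1. Compounds were applied without camptothecin, and cell growth kinetics were judged by ATP-dependent luminescence after ≥48 hr.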
ELG1 DNA repair = ELG1-dependent DNA repair inhibition. HEK293T ELG1-luciferase reporter, luminescence, 16 h; DNA damage induced by 5-fluorouridine. Potency, µM (top dose mostly 46.1 µM), without a hit: at the highest dose activity change, negative = inhibition, hits mostly inhibitors. 2.3% of 330,000 active; further: nearly all actives have a fitted effect of over 55% in size
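DMSO vehicle served as the neutral condition. Each well held 2,000 cells given 5-fluorouridine plus compound; after 16 hr at 37 °C/5% CO2, ONE-Glo was added and luciferase measured 30 min later.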
RORgamma inh = blocks mouse ROR gamma transcriptional activity; 5.4% of 310,000 active; AID 2551; Drosophila S2 Gal4-RORgamma UAS-luciferase reporter, 20 h; Potency, µM (top dose mostly 53.6 µM), without a hit: top-dose activity change, negative = inhibition, usual class: inhibitors; P51450; further: nearly all actives have a fitted effect of over 60% in size
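Using a luciferase readout, inhibitors were identified by reduced reporter activity in Drosophila cells coexpressing a copper-inducible Gal4–ROR gamma fusion and UAS-driven Photinus luciferase, incubated 20 hr after 700 uM copper sulfate.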
* hit, by the source's call; i = inactive; u = inconclusive; x = not tested or not shown; ! = not confirmed by another sample; [ ] = remark or other dose. The call rests on the fitted dose curve; in most records, active means well fitted curve in the direction sought with a large enough effect; inconclusive means small, poorly fitted or top-dose-only effect, or another doubt; inactive means no such curve, though single readings can be large; an effect the other way counts as inactive or inconclusive. On the % scale 0 is the no-effect control and ±100 the full control effect; potency means the concentration at half of the fitted maximal effect.

SMILES	12-LOX inh	TDP1 cell CPT	Gal4-VP16 FLuc	DT40 TDP1 no CPT	ELG1 DNA repair	RORgamma inh
COc1ccc(C(=O)Nc2ccc3oc(-c4ccccc4F)cc(=O)c3c2)cc1OC	-0.1%	x	x	x	x	x
CSc1ccc(CN(C)C(=O)c2cccc(S(=O)(=O)NCc3ccccc3)c2)cc1	4.1%	u	-6.0%	u	u	21.8%
O=C(COC(=O)c1ccccc1C(=O)c1ccc(-c2ccccc2)cc1)c1ccccc1	-4.1%	x	x	x	x	x
CCNC(=O)Nc1ccc(OCC(=O)NCc2ccc(C)cc2)nc1	29.6%	x	x	x	x	x
O=C(Nc1nc(-c2cccs2)cs1)c1ccc([N+](=O)[O-])o1	u	u	x	20.6µM*	-0.9%	x
O=C(O)CN1C(=O)C=CC1=O	-16.0%	-4.8%	x	-15.5%	x	x
Oc1ccccc1-c1nc2cnccn2c1Nc1ccc2c(c1)OCCO2	4.0%	u	8.0%	-27.5%	8.8%	10.9%
C/C(=N\Nc1ccccn1)c1ccc(OC(F)F)cc1	-17.4%	u	u	u	u	14.1µM*
Cc1ccc(OCC(=O)O/N=C(\N)Cc2ccc(Cl)cc2)cc1	8.8%	6.51µM*	-2.7%	4.61µM*	1.1%	-0.2%
CC(C)(C)NC(=S)Nc1ccc(Nc2ccccc2)cc1	-38.1%	14.6µM*	7.08µM*	16.4µM*	18.4%	1.78µM*
CS(=O)(=O)N1CCC(CC(=O)N2CC=C(c3ccccc3)CC2)C1 (configuration not stated)	30.1%	x	x	x	x	x
O=S1(=O)CC(N2CCN(Cc3ccccc3F)CC2)CN1Cc1cn(Cc2cccc(Cl)c2)nn1 (configuration not stated)	-28.7%	u	x	20.6µM*	x	x
CCOC(=O)C1CCCN(c2c(Nc3cc(C)cc(C)c3)c(=O)c2=O)C1 (configuration not stated)	-5.6%	-9.9%	4.9%	-25.8%	-11.8%	-7.3%
CCOc1ccccc1CN(CCc1ccc2c(c1)OCO2)Cc1ccccn1	0.0%	u	u	16.4µM*	u	u
COC(=O)C1=C(C(=O)OC)[C@@H]2N(C)c3ccc(OC)cc3[C@@]23C[C@@H](C(=O)OC)N(C(=O)c2cc(C)oc2C)C3=N1	x	23.1µM*	x	u	x	x
CCN1C(=O)C(Cc2nc3ccccc3c(=O)n2CC)c2cc(Br)ccc21 (configuration not stated)	-0.6%	x	x	x	x	x
CC(C)N1C(=O)C2(CCCC2)C1C(=O)NCCCN1CCc2ccccc2C1 (configuration not stated)	19.6%	x	x	x	x	x
NCCCn1c(C(=O)c2cc(Cl)c(N)c(Cl)c2)c2ccc(C(F)(F)F)cc2[n+]1[O-]	u	u	x	18.4µM*	22.4%	x
COc1ccc(OC)c(NC(=O)c2cc(-c3ccc(Cl)s3)nc3ccccc23)c1	-16.1%	-27.5%	x	14.6µM*	x	x
Cc1ccc(C(=O)N(Cc2ccco2)C2CC2)o1	-52.5%	x	x	x	x	x
COC[C@@H]1CN(c2cnccn2)C[C@H]1C(=O)NCCc1ccccn1	27.7%	x	x	x	x	x
CCOc1ccccc1C1NC(=O)NC(C)=C1C(=O)OC1CCCCC1 (configuration not stated)	2.2%	u	-7.5%	u	0.1%	6.6%
Cc1ccc(C(=O)C(C)OC(=O)c2cccc(S(=O)(=O)N(C)C)c2)cc1 (configuration not stated)	30.9%	x	x	x	x	x
COc1cc(C(=O)N2CCN(c3ccccc3)CC2)c2ccccc2n1	-9.1%	0.92µM*	x	0.731µM*	x	x
COc1ccc(CNC(=O)CCc2ncc(-c3ccccc3)o2)cc1OC	16.5%	x	x	x	x	x
SMILES	12-LOX inh	TDP1 cell CPT	Gal4-VP16 FLuc	DT40 TDP1 no CPT	ELG1 DNA repair	RORgamma inh
COc1cc(OC)cc(-c2c(-c3ccc(F)cc3)c3cc(-c4cnc(OC)nc4)ccc3n2C)c1	-7.1%	16.4µM*	x	13µM*	u	x
Cc1ccc2c(c1)N(C(=O)N1CCC(C(=O)Nc3cccc(F)c3)CC1)CCO2	2.4%	u	x	18.4µM*	x	x
Cc1nc2sc(C(N)=O)c(N)c2c2c1CCCC2	33.8%	u	4.9%	u	u	5.62µM*
O=C(c1ccc(Cl)cc1)C1CCN(C(=O)c2ccc(F)cc2)CC1	-4.0%	20.6µM*	u	10.3µM*	u	38.7%
Cc1cc(S(=O)(=O)Nc2c(NC3CCCC3)c3ccccc3oc2=O)ccc1F	10.1%	x	x	x	x	x
COc1ccc(-c2csc(NC(=O)COC(=O)c3ccco3)n2)cc1	-21.3%	23.1µM*	u	u	u	26.0%
Cn1ncc2c(Nc3ccccc3Cl)nc(Cl)nc21	12.5%	-2.5%	2.1%	-19.5%	12.8%	35.7%
O=C(NC(=S)Nc1nc(-c2ccccc2)cs1)c1ccco1	-3.5%	u	u	-29.0%	-13.7%	3.55µM*
O=C(NCc1ccccn1)C1c2ccccc2C(=O)N(Cc2ccccc2)C12CCCC2 (configuration not stated)	7.9%	x	x	x	x	x
CCn1c(/C=C2\C(=O)N(C(C)C)c3ccccc32)nc2ccccc2c1=O	u	u	-2.9%	u	-2.7%	-11.1%
N#CCCCN1C(=O)C(O)(CC(=O)c2ccc3c(c2)OCCO3)c2ccccc21 (configuration not stated)	u	u	23.9%	u	12.2%	-6.1%
COCCNC(=O)CCc1c(C)nc2c(-c3ccc(F)cc3)c(C)nn2c1C	-10.1%	-12.7%	-2.4%	-23.2%	-1.1%	-13.8%
C=CCc1c(C)nc(C)nc1N/N=C/c1ccc([N+](=O)[O-])cc1	14.5%	u	-4.4%	16.4µM*	u	11.2µM*
Cc1cc(C)c(CNC(=O)c2nc(-c3ccc(CN(C)C)cc3)cc3c2ccn3C(C)C)c(=O)[nH]1	20.0%	x	x	x	x	x
C[c-]1[c-](C)[c-](C)[c-](C)[c-]1C.[Fe].c1cc2nccc(N3CCCC3)[c-]2c1 (configuration not stated)	-20.7%	8.2µM*!	-6.7%	6.51µM*	u	-3.3%
S=C1NCN(C2CCCCC2)CN1c1ccccc1	u	-23.2%	u	-7.7%	-4.4%	22.4µM*
COc1ccc(C=C2OC(=O)C(C(C)=O)=C2O)cc1	44.7µM*	u	x	16.4µM*	x	x
CCCCNC(=O)C1(C)CCCCN1Cc1ccc(-c2ccccc2)cc1 (configuration not stated)	u	13µM*	x	8.2µM*	x	x
Cc1ncoc1C(=O)N1CC(F)(F)C[C@H]1c1nc(C2CC2)no1	29.6%	x	x	x	x	x
O=C(Cn1nnc(-c2cc(C(F)(F)F)cc(C(F)(F)F)c2)n1)NNC(=S)Nc1ccc(Cl)cc1	17.8µM*	3.6%	u	u	-1.8%	u
Cc1ccc(S(=O)(=O)C(C#N)c2nc3ccccc3nc2N2CC(C)OC(C)C2)cc1C (configuration not stated)	-53.4%	u	-22.2%	14.6µM*	u	u
